DT40 TDP1 CPT: qHTS for Inhibitors of human tyrosyl-DNA phosphodiesterase 1 (TDP1): qHTS in cells in presence of CPT. AID 686979, 2013. Potency, µM (series often up to 46.2 µM), usual class: inhibitors. 420,000 tested, 12% active. chicken DT40 Tdp1-/-;hTDP1 cells + 20 nM CPT, ATP luminescence, 48 h; note: nearly all actives have a fitted effect of over 55% in size
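Cell growth measured by CellTiter-Glo luminescence after a minimum 48 h, 37 C compound exposure with 20 nM CPT in Tdp1-knockout DT40 cells stably expressing hTDP1, seeded 400/well; qHTS titration format.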
uPA generation: qHTS for Inhibitors of Cell Surface uPA Generation; cell surface uPA generation assay, qHTS; Potency, µM (top dose mostly 38.3 µM), usual class: inhibitors; 330,000 tested, 0.31% active; AID 540303, 2011; active = well fitted inhibition curve with a large enough effect; inconclusive = small, poorly fitted or top-dose-only effect; inactive = no such curve, though single readings can be large or run the other way; tested in mouse RAW 264.7 cells; note: nearly all actives have a fitted effect of over 55% in size
TDP1 inh: qHTS Assay for Inhibitors of Tyrosyl-DNA Phosphodiesterase (TDP1); AID 485290, 2010; Tyrosyl-DNA phosphodiesterase 1 (Homo sapiens), Q9NUW8; 350,000 tested, 0.28% active; Potency, µM (series often up to 130 µM), hits mostly inhibitors; recombinant TDP1, AlphaScreen DNA substrate cleavage; note: nearly all actives have a fitted effect of over 40% in size
Target sequence (Q9NUW8 whole entry, looked up): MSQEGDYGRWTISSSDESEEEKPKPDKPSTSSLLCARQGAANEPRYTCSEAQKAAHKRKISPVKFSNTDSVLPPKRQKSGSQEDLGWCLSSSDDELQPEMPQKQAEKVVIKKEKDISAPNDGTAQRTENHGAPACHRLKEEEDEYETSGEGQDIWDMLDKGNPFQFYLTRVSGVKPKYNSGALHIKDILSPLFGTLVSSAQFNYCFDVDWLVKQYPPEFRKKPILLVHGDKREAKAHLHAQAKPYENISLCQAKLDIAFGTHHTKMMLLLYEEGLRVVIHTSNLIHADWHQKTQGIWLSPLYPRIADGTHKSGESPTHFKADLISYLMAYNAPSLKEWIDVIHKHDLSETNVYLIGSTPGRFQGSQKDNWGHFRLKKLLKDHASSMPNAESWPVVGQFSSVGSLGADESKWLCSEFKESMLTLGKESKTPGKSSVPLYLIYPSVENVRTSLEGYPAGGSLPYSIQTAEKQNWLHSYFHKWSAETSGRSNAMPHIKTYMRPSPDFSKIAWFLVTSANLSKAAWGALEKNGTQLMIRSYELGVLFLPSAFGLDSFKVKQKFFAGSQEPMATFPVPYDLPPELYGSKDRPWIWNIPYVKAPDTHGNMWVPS
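Here, a 5' biotin and 3' phosphotyrosine-FITC DNA oligonucleotide reports Tdp1 activity: intact substrate bridges AlphaScreen beads, while cleavage leaves a 3' phosphate and drops signal. All incubations at room temperature.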
miR-21 reporter: qHTS Assay for Modulators of miRNAs and/orActivators of miR-21 | 340,000 tested, under 10 active | Potency, µM (series often up to 38.3 µM), actives largely listed as activators | HeLa miR-21 FLuc reporter, luciferase, 48 h | AID 2288, 2010;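 note: miR-21 action dims this reporter so a rising signal means less miR-21 action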
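HeLa cells stably expressing CMV-driven firefly luciferase with a downstream miR-21 binding sequence, endogenously expressing miR-21, were treated with titrations (up to about 40uM final) for 48 hours at 37 degree Celsius. Luciferase luminescence was read after lysis.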
DT40 TDP1 no CPT: qHTS for Inhibitors of human tyrosyl-DNA phosphodiesterase 1 (TDP1): qHTS in cells in absence of CPT; DT40 Tdp1-/- hTDP1 cells, no CPT, ATP luminescence, 48 h; Potency, µM (series often up to 46.2 µM), usual class: inhibitors; 420,000 tested, 15% active; note: nearly all actives have a fitted effect of over 55% in size
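A cellular qHTS used chicken DT40 cells lacking endogenous Tdp1 but carrying stably transfected human TDP1. Compounds were applied without camptothecin, and cell growth kinetics were judged by ATP-dependent luminescence after ≥48 hr.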
Of the large screens only hits and unclear results are named; the others gave an inactive call. In the library only some 16% were active in any assay of this set; here they are far more common. Unless noted, calls come from the whole dose curve; as a rule, active = well fitted curve in the direction sought with a large enough effect; inconclusive = small, poorly fitted or top-dose-only effect, or another doubt; inactive = no such curve, though single readings can be large; an effect the other way counts as inactive or inconclusive.

COc1ccc(NC(=O)COC(=O)CC23CC4CC(CC(C4)C2)C3)c([N+](=O)[O-])c1	DT40 TDP1 CPT inconclusive, DT40 TDP1 no CPT inconclusive
O=C(CSc1nc2ncccc2[nH]1)c1ccc(F)cc1	none
COc1ccccc1-c1ccnc(-n2ncc(C(=O)N3CCN(C4CCCC4)CC3)c2-c2ccco2)n1	none (no result: uPA generation, TDP1 inh, miR-21 reporter)
COc1ccc(NS(=O)(=O)c2cc(NC(=O)C3=NN(c4ccccc4)C(=O)CC3)ccc2C)cc1	DT40 TDP1 CPT inconclusive (no result: TDP1 inh, miR-21 reporter)
CSc1nc(C)cc(C)c1C(N)=O	none
CC(=O)NC(c1ccccc1)c1nc(-c2cccs2)cs1 (configuration not stated)	DT40 TDP1 no CPT inconclusive (no result: uPA generation, TDP1 inh, miR-21 reporter)
CC(C)(C)C(=O)Nc1ccc(F)cc1[N+](=O)[O-]	none
CCC1=C(OC(=O)N(CC)CC)N2C(=O)OC(=NCC3CC3)[C@]2(Cc2ccccc2)[C@H]2C1=CC[C@H]1C(=O)N(C)C(=O)[C@H]12	DT40 TDP1 CPT 18µM, DT40 TDP1 no CPT 18µM
COc1ccc(-c2csc(NC(=S)NC(=O)c3ccco3)n2)cc1Br	DT40 TDP1 CPT 10.3µM, DT40 TDP1 no CPT 2.91µM
O=C(OCc1cccc(C(F)(F)F)c1)c1ccc[nH]c1=O	none
c1ccc(NCn2cncn2)nc1	none
O=C(C[n+]1cc(Br)cc(Br)c1)c1ccc(I)cc1	none (no result: uPA generation, TDP1 inh, miR-21 reporter)
CN(C(=O)CSCC(=O)Nc1ccc(Cl)cc1)C1CCCCC1	DT40 TDP1 CPT inconclusive, DT40 TDP1 no CPT 15µM (no result: miR-21 reporter)
Cc1nnc(NCc2n[nH]c(=O)c3ccccc23)c2ccccc12	DT40 TDP1 CPT 5.8µM, DT40 TDP1 no CPT 10µM (no result: uPA generation)
CCN(C(=O)CCNC(=O)Cn1cnc2ccccc2c1=O)c1cccc(Cl)c1	none
O=C(NCC(c1cccnc1)N1CCN(c2ccc(F)cc2)CC1)c1ccc(F)cc1 (configuration not stated)	DT40 TDP1 CPT inconclusive, DT40 TDP1 no CPT 16.4µM
Cc1ccc(O)c(C(=O)CC(=O)c2ccc(Cl)cc2)c1	DT40 TDP1 CPT 7.3µM, DT40 TDP1 no CPT 5.8µM (no result: TDP1 inh)
COc1ccc(CCNC(=O)[C@H](C)N2C(=O)N3CCc4c([nH]c5ccccc45)[C@@]3(C)C2=O)cc1OC	DT40 TDP1 CPT inconclusive, DT40 TDP1 no CPT inconclusive (no result: TDP1 inh)
O=C(CCc1nnc(-c2ccc3c(c2)OCO3)o1)NCCc1ccccc1F	DT40 TDP1 CPT 16µM, DT40 TDP1 no CPT inconclusive
CCOC(=O)N1C2=NC(C(=O)OC)=C(C(=O)OC)[C@@H]3N(Cc4ccccc4)c4ccccc4[C@]23C[C@H]1C(=O)OC	DT40 TDP1 CPT 18µM, uPA generation inconclusive, DT40 TDP1 no CPT inconclusive (no result: miR-21 reporter)
CC(=O)NCCn1c(SCc2cc(F)ccc2F)nc2ccccc2c1=O	DT40 TDP1 CPT inconclusive, DT40 TDP1 no CPT inconclusive (no result: uPA generation)
NC(=O)CC(NC(=O)c1ccccc1)c1ccc(NCc2ccccc2)c([N+](=O)[O-])c1 (configuration not stated)	DT40 TDP1 CPT 20.6µM, DT40 TDP1 no CPT 23.1µM
CCOc1cc(CN2CCN(CCOCCO)CC2)ccc1OC	none
CCCCCCCC(=O)Nc1cc(C(=O)NCCC)ccc1N1CCC2(CC1)CC(c1ccccc1)=NO2	DT40 TDP1 CPT inconclusive, DT40 TDP1 no CPT 12µM (no result: TDP1 inh)
Cc1ccc(NC(=O)N2CCCC(c3nc(-c4ccc(F)cc4)no3)C2)cc1 (configuration not stated)	DT40 TDP1 CPT 23µM, DT40 TDP1 no CPT inconclusive (no result: TDP1 inh)
O=C(NCc1ccccc1Cl)c1ccc2c(c1)N(Cc1ccccc1)C(=O)CS2	DT40 TDP1 CPT 23µM, DT40 TDP1 no CPT inconclusive (no result: uPA generation)
COc1cccc(C(=O)/C=C/Nc2ccc(NC(C)=O)cc2)c1	none
CCOCCCNC(=O)C(NC(=O)Cc1c[nH]c2ccccc12)c1ccccc1 (configuration not stated)	none
COc1ccc(S(=O)(=O)NCCc2c(C)nn(C)c2Oc2ccccc2)cc1	DT40 TDP1 CPT inconclusive, DT40 TDP1 no CPT 23.1µM
CCc1ccc(Nc2n[n+](-c3ccccc3)c(-c3c(Cl)cccc3Cl)s2)cc1	DT40 TDP1 CPT 23µM, uPA generation 13µM, miR-21 reporter inconclusive, DT40 TDP1 no CPT 15µM (no result: TDP1 inh)
Cc1ccc(S(=O)(=O)N2CCN(C(=O)COC(=O)/C=C/c3cccc([N+](=O)[O-])c3)CC2)c(C)c1	DT40 TDP1 CPT 9.2µM, DT40 TDP1 no CPT 16.4µM (no result: TDP1 inh, miR-21 reporter)
CN1CCN(C(CNC(=O)c2cccc(F)c2)c2ccc3c(c2)OCO3)CC1 (configuration not stated)	none (no result: uPA generation)
CC(NCCOCCOc1ccccc1)c1ccccc1 (configuration not stated)	DT40 TDP1 no CPT inconclusive
COc1cc(C)ccc1OCC(=O)Nc1ccccc1N1CCOCC1	DT40 TDP1 no CPT inconclusive (no result: miR-21 reporter)
COc1ccc(-c2cc(C)no2)cc1S(=O)(=O)N1CCc2ccccc21	DT40 TDP1 CPT inconclusive, DT40 TDP1 no CPT inconclusive (no result: uPA generation)
COc1ccc(C2CC(=O)c3c([nH]c(C(=O)OC4CCCC4)c3C)C2)cc1OC (configuration not stated)	none (no result: uPA generation)
Cc1ccc2nc(NCCCO)nc(-c3ccccc3)c2c1	DT40 TDP1 CPT 13µM, DT40 TDP1 no CPT 12µM
COc1ccc(NC(=O)CN2C(=O)COc3ccc(S(=O)(=O)N4CCCCCC4)cc32)cc1	DT40 TDP1 CPT 4.6µM, DT40 TDP1 no CPT 16µM
O=C(/C=C/c1ccco1)NC(=S)Nc1cccc(-c2nc3ccccc3s2)c1	DT40 TDP1 CPT 4.61µM, DT40 TDP1 no CPT 5.8µM (no result: TDP1 inh, miR-21 reporter)
Cc1ccc2[nH]c(O)c(N=Nc3nc4ccccc4s3)c2c1	DT40 TDP1 CPT 10µM, DT40 TDP1 no CPT 7.3µM
COc1ccc(-c2csc(NC(=S)NC(=O)/C=C/c3ccco3)n2)cc1OC	DT40 TDP1 CPT 4.61µM, DT40 TDP1 no CPT 4.61µM
COC(=O)NC1C=CCCC1C(C)=O (configuration not stated)	none (no result: DT40 TDP1 CPT, uPA generation, miR-21 reporter, DT40 TDP1 no CPT)
C[C@H](CO)N1C[C@H](C)[C@@H](CN(C)Cc2ccccc2C(=O)O)OCc2cnnn2CCCC1=O	none (no result: uPA generation, TDP1 inh, miR-21 reporter)
COc1cccc(CNC(=O)[C@@H]2CCCN2C(=O)[C@@H]2CCCN2C(=O)c2cccc(OC)c2)c1	DT40 TDP1 CPT inconclusive (no result: uPA generation, TDP1 inh, miR-21 reporter)
Cc1ccnc2nc(C(=O)Nc3nnc(CC(C)C)s3)nn12	none
CCCCN(Cc1ccccc1)S(=O)(=O)c1ccc2c(c1)CC(C)N2C(=O)CC (configuration not stated)	DT40 TDP1 CPT 23µM, DT40 TDP1 no CPT inconclusive (no result: uPA generation)
Cn1c(=O)c2cc(NC(=O)CCc3ccc4c(c3)OCO4)ccc2n1Cc1ccc(F)cc1	DT40 TDP1 CPT 16µM, DT40 TDP1 no CPT inconclusive (no result: uPA generation, TDP1 inh, miR-21 reporter)
O=C(NCC(c1cccnc1)N1CCN(c2ccccc2F)CC1)C1CCCCC1 (configuration not stated)	DT40 TDP1 CPT inconclusive, DT40 TDP1 no CPT 10.3µM
COc1ccc(CC(=O)N2CCc3cc(OC)c(OC)cc3C2COc2cc(C)cc(C)c2)cc1OC (configuration not stated)	DT40 TDP1 CPT 18µM, DT40 TDP1 no CPT 18µM (no result: uPA generation)
CNC(=O)C1CCN(S(=O)(=O)c2c(C)noc2/C=C/c2ccccc2F)CC1	none (no result: TDP1 inh)
Cc1cccc(NC(=O)Cc2coc3ccc4ccccc4c23)n1	DT40 TDP1 CPT 10µM, DT40 TDP1 no CPT 16µM
N#CCCN1CCN(S(=O)(=O)c2ccc(C#N)cc2)CC1	none
COc1ccc(N2CCN(C(=O)c3ccc4c(=O)n(CCc5ccc(OC)c(OC)c5)c(=O)[nH]c4c3)CC2)cc1	DT40 TDP1 CPT 15µM, DT40 TDP1 no CPT 16µM
Clc1cccc(CSc2nnc(-c3c[nH]c4ccccc34)o2)c1	DT40 TDP1 CPT inconclusive, DT40 TDP1 no CPT inconclusive
COc1nc(NCCc2ccc(OC)c(OC)c2)nc(OC)n1	none
Cc1ccc(-c2ccnc(-n3ncc(C(=O)NCCN4CCOCC4)c3C3CC3)n2)o1	DT40 TDP1 CPT 21µM (no result: uPA generation, TDP1 inh, miR-21 reporter)

High-throughput results (PubChem BioAssay)
